An excerpt weighted towards active compounds, which were near 27% of everything screened.
CYP2C19 activ: cytochrome P450 2C19 (human) activation; P33261; recombinant CYP2C19, luciferin-H EGE luminescence; active compounds read high; 0 = fully inhibited enzyme, 1 = untreated enzyme; activation factor at 5 µM; 96,000 tested, under 10 active;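 active means activation factor of at least 2 at 5 µM in the primary screen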;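 further: 0 = wells with 2.5 mM tranylcypromine and 1 = vehicle-only wells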
CYP2C9 inh: blocks human cytochrome P450 2C9. P11712. CYP2C9 Supersomes, luciferin-H conversion, luminescence. inhibition, % at 5 µM. hit rate 20% among 96,000;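 active means blocking of liver enzyme CYP2C9 beyond about 50% at 5 µM, limit read from the data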
CYP2C19 inh: human CYP2C19 inhibition. P33261. CYP2C19 Supersomes, luciferin-H EGE luminescence, 30 min. inhibition, % at 5 µM. hit rate 21% among 96,000. AID 778;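 active means CYP2C19 inhibition above a set limit at 5 µM in the primary screen, cut at about 50% in these data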;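 further: plate controls were negative control wells for no effect and 2.5 mM tranylcypromine positive control for full effect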
EphB4 antag: EphB4-ephrin-B2 interaction antagonism; P54760; EphB4 LBD / TNYL-RAW-Alexa532 peptide, fluorescence polarization; inhibition, % at 7 µM; hit rate 0.15% among 97,000;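 active means inhibition above the screen-wide mean inhibition plus 3 SD, cut at about 15% in these data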;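 further: 0% = DMSO wells and 100% = excess unlabeled TNYL-RAW peptide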
Target sequence (P54760 whole entry, looked up, the tested form may be a part): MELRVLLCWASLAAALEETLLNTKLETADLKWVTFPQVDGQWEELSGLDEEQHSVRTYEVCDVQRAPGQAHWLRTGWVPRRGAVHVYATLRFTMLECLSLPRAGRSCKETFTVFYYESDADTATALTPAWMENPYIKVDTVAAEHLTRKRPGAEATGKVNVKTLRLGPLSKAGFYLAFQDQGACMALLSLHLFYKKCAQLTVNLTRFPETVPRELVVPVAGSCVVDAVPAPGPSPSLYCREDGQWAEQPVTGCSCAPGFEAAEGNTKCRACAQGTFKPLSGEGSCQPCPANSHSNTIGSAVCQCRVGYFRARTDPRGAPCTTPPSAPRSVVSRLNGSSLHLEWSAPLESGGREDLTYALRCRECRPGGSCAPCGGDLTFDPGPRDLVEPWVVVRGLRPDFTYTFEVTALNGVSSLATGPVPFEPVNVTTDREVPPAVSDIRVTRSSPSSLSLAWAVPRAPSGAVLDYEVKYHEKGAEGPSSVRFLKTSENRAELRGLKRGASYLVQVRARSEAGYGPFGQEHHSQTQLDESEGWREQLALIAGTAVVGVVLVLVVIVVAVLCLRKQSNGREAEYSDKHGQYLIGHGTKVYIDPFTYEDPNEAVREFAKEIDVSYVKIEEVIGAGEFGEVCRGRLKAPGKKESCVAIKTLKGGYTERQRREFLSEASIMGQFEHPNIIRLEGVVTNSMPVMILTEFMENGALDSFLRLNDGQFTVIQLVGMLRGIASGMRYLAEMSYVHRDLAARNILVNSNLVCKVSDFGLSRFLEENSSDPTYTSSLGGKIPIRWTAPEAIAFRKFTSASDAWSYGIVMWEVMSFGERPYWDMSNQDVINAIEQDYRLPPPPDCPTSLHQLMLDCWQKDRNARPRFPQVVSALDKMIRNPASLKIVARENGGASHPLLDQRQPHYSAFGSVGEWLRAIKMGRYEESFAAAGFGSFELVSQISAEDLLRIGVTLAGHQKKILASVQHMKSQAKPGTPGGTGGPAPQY
CYP2C9 act: increases human cytochrome P450 2C9 activity | P11712 | recombinant CYP2C9, luciferin-H conversion, luminescence; active compounds read high; factor 1 = untreated enzyme, 0 = blocked | activation factor at 5 µM | hit rate 1.4% among 96,000 | AID 1024;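 active means activation factor of 2 or more for CYP2C9 at a 5 µM dose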;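 further: 0 = sulfaphenazole-blocked wells and 1 = vehicle-only wells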
Starred values were filed as active, the others as inactive.

Screening COc1ccc(N(CC(=O)Nc2cccc(C(C)=O)c2)S(C)(=O)=O)cc1OC returned CYP2C19 activ 0.6, CYP2C9 inh 21.0, CYP2C19 inh 35.6 and CYP2C9 act 0.8.
Screening Cc1cc(-n2c(C)cc(C(=O)CSc3nc4ccccc4c(=O)n3Cc3ccco3)c2C)no1 returned CYP2C19 activ 1, CYP2C9 inh -4.8, CYP2C19 inh 2.2, EphB4 antag -6.3 and CYP2C9 act 1.
`CCOc1cc(C(=O)CSc2nnc(CNc3ccc(Cl)cc3)o2)ccc1NC(=O)CC` gave CYP2C19 activ 0.6, CYP2C9 inh 30.6, CYP2C19 inh 42.4, EphB4 antag 2.3 and CYP2C9 act 0.7.
CC(=O)C1=C(C)Nc2ncnn2C1c1ccccc1OCc1ccccc1 (stereo not drawn) was read as CYP2C19 activ 0.5, CYP2C9 inh 23.6, CYP2C19 inh 53.9*, EphB4 antag -6.1 and CYP2C9 act 0.8.
Screening O=C(OC(C(=O)NCc1cccs1)c1ccccn1)c1cccs1 (stereo not drawn) returned CYP2C19 activ 0.4, CYP2C9 inh 23.2, CYP2C19 inh 59.1*, EphB4 antag 0.1 and CYP2C9 act 0.8.
For CC(C(=O)Nc1ccccc1C(=O)N1CCOCC1)N(c1ccccc1)S(C)(=O)=O (stereo not drawn) the results were EphB4 antag -5.9.
For O=C(Cn1c(=O)oc2cc(S(=O)(=O)N3CCCC3)ccc21)N1CCCC1 the results were CYP2C19 activ 0.9, CYP2C9 inh 20.5, CYP2C19 inh 8.6, EphB4 antag 3.0 and CYP2C9 act 0.8.
Screening COc1ccc(-c2nnc(SCC(=O)Nc3ccc(C)cc3)n2C)cc1 returned CYP2C19 activ 0.7, CYP2C9 inh 40.3, CYP2C19 inh 28.8, EphB4 antag -9.6 and CYP2C9 act 0.6.
`Nc1c(Br)cc(Br)c(N2CCCC2=O)c1Br` gave CYP2C19 activ 0.5, CYP2C9 inh -326.9, CYP2C19 inh 54.4* and CYP2C9 act 4.3*.
Screening COc1ccc(C2NCCC3(O)CCCCC23)c(OC)c1OC (stereo not drawn) returned CYP2C19 activ 1, CYP2C9 inh -5.5, CYP2C19 inh 3.2, EphB4 antag -6.1 and CYP2C9 act 1.1.
Screening CCOC(=O)CNC(=O)c1cc(-c2ccc3c(c2)OCCO3)oc1C returned CYP2C19 activ 0.9, CYP2C9 inh -2.0, CYP2C19 inh 6.8, EphB4 antag 2.4 and CYP2C9 act 1.
`O=C(Nc1ccc(F)c(F)c1)NC1CCCCC1` gave CYP2C19 activ 0.9, CYP2C9 inh 45.5, CYP2C19 inh 13.6, EphB4 antag 3.2 and CYP2C9 act 0.5.
Fc1ccc(-c2ccnc3nc(N4CCOCC4)nn23)cc1 was read as CYP2C19 activ 0.8, CYP2C9 inh -3.4, CYP2C19 inh 18.4, EphB4 antag -0.2 and CYP2C9 act 1.
For Clc1cccc(Cl)c1Cn1cnc2c(NCc3ccco3)ncnc21 the results were CYP2C19 activ 1.1, CYP2C9 inh 13.6, CYP2C19 inh -6.6, EphB4 antag 4.6 and CYP2C9 act 0.9.
`Fc1cccc(NC(=S)Nc2ccc(Br)cc2)c1` gave CYP2C19 activ 0.2, CYP2C9 inh 57.6*, CYP2C19 inh 81.7*, EphB4 antag -1.5 and CYP2C9 act 0.4.
CN(CCOc1ccccc1)S(=O)(=O)c1ccc2oc3ccccc3c2c1 was read as CYP2C19 activ 0.5, CYP2C9 inh -62.2, CYP2C19 inh 52.2*, EphB4 antag 9.3 and CYP2C9 act 1.6.
CCOC(=O)C1CCCN(C(=O)Nc2ccccc2)C1 (stereo not drawn) was read as CYP2C19 activ 0.6, CYP2C9 inh 5.9, CYP2C19 inh 43.3, EphB4 antag 2.4 and CYP2C9 act 0.9.
Clc1cc(CSc2ccccc2)nc(-c2ccccc2)n1 was read as CYP2C19 activ 0.6, CYP2C9 inh 52.9*, CYP2C19 inh 44.8, EphB4 antag 3.5 and CYP2C9 act 0.5.
CCc1nnc(NC(=O)CSc2nnc(-c3ccccc3NC(=O)c3ccccc3)o2)s1 was read as CYP2C19 activ 0.9, CYP2C9 inh 50.7*, CYP2C19 inh 10.9, EphB4 antag 8.8 and CYP2C9 act 0.5.
`CCSc1ncc(/C=N/Nc2ccc(Cl)cc2)n1C` gave CYP2C19 activ 0.7, CYP2C9 inh 23.4, CYP2C19 inh 29.4, EphB4 antag -1.1 and CYP2C9 act 0.8.
`O=C(Nc1nnc(-c2ccncc2)s1)C1CCCO1` (stereo not drawn) gave CYP2C19 activ 0.2, CYP2C9 inh 49.1, CYP2C19 inh 77.8*, EphB4 antag 3.4 and CYP2C9 act 0.5.
For O=C(c1ccncc1)N(Cc1cc2ccccc2[nH]c1=O)C1CCCCC1 the results were CYP2C19 activ 0.1, CYP2C9 inh 74.2*, CYP2C19 inh 90.4*, EphB4 antag 1.4 and CYP2C9 act 0.3.
Screening COC(=O)c1sccc1NC(=O)c1cc(-c2ccc(C)cc2C)nc2ccccc12 returned CYP2C19 activ 0.9, CYP2C9 inh 59.2*, CYP2C19 inh 12.4, EphB4 antag -3.6 and CYP2C9 act 0.4.
CCOC(=O)COc1ccc(S(=O)(=O)NCc2ccncc2)cc1 was read as CYP2C19 activ 0, CYP2C9 inh 67.4*, CYP2C19 inh 98.4*, EphB4 antag 5.4 and CYP2C9 act 0.3.
Screening Cc1cccc(OC(=O)C2C(c3ccccc3)C(C(=O)O)C2c2ccccc2)c1 (stereo not drawn) returned CYP2C19 activ 0.9, CYP2C9 inh 59.3*, CYP2C19 inh 10.0, EphB4 antag -4.0 and CYP2C9 act 0.4.
Screening COc1ccc(S(=O)(=O)N2CCCN(CC(=O)Nc3ccc(OC)c(Cl)c3)CC2)cc1 returned CYP2C19 activ 0.4, CYP2C9 inh -5.8, CYP2C19 inh 59.2*, EphB4 antag -1.4 and CYP2C9 act 1.1.
`O=C(OCc1cc(-c2ccccc2)no1)c1ccc2ccccc2n1` gave CYP2C19 activ 0.8, CYP2C9 inh 5.9, CYP2C19 inh 17.3, EphB4 antag 2.8 and CYP2C9 act 0.9.
Cc1ccc(C)c(S(=O)(=O)NCc2cccnc2)c1 was read as EphB4 antag -6.7.
`c1cc2cn[nH]c2cc1NC1CCCCCC1` gave CYP2C19 activ 0, CYP2C9 inh 63.8*, CYP2C19 inh 99.4*, EphB4 antag 1.1 and CYP2C9 act 0.4.
COc1ccc2[nH]c(=O)c(CN(C(=O)c3cccnc3)c3ccccc3)cc2c1 was read as CYP2C19 activ 0.8, CYP2C9 inh 35.4, CYP2C19 inh 15.9, EphB4 antag -5.1 and CYP2C9 act 0.6.
Screening CCOc1ccc(C2CC(c3cccc(OC)c3OC)n3nnnc3N2)cc1Cl (stereo not drawn) returned CYP2C19 activ 0, CYP2C9 inh 89.2*, CYP2C19 inh 97.7* and CYP2C9 act 0.1.
Cc1ccc(S(=O)(=O)N2CCCC2C(=O)OCC(=O)Nc2ccc3c(c2)OCO3)cc1 (stereo not drawn) was read as CYP2C19 activ 0.8, CYP2C9 inh -7.0, CYP2C19 inh 23.2, EphB4 antag -11.1 and CYP2C9 act 1.1.
`COc1ccc(C(CNC(=O)c2ccc(S(=O)(=O)N3CCOCC3)cc2)N2CCCCC2)cc1` (stereo not drawn) gave EphB4 antag -6.8.

From PubChem
